Compound activity as filed in PubChem BioAssay.
Most compounds without a hit are left out; they make up all but 12% or so of the library.
USP30 inh – human USP30 deubiquitinase inhibition. inhibition, % at 25 µM. 5.3% of 47,000 active. Q70CQ3. purified USP30, Ub-rhodamine cleavage fluorescence
USP28 inh – human USP28 deubiquitinase inhibition | inhibition, % at 25 µM | 3% of 47,000 active | Q96RU2 | AID 1645857 | purified USP28, Ub-rhodamine cleavage fluorescence, 30 min
Target sequence (Q96RU2 whole entry, looked up): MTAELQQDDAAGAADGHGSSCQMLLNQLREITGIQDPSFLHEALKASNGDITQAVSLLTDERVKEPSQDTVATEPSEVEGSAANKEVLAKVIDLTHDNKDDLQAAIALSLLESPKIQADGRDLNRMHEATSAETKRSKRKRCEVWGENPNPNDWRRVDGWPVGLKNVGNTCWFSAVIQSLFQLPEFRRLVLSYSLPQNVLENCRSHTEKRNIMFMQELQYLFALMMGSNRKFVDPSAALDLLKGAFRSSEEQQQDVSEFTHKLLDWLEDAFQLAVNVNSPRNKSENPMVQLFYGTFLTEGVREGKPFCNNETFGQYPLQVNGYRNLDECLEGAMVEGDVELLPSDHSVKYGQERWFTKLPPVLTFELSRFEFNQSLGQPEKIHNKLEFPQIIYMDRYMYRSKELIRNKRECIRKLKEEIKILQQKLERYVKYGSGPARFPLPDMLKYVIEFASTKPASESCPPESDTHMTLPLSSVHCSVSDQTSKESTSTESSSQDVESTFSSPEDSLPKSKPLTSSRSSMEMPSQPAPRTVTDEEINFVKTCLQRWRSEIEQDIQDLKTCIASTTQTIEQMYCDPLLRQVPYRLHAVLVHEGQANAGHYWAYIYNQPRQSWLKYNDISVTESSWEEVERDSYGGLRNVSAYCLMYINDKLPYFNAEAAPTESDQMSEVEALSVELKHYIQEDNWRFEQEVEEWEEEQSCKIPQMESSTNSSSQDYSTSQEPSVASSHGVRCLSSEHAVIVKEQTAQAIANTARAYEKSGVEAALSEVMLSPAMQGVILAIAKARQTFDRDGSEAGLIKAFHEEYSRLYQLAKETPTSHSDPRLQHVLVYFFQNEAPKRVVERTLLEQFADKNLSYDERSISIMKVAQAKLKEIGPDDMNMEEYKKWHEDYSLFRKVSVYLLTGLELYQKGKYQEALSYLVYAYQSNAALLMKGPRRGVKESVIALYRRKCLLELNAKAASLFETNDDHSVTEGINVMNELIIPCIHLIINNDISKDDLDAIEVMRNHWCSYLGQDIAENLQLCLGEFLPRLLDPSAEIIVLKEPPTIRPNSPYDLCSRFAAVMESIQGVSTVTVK
OTUD3 inh – human OTUD3 deubiquitinase inhibition; Q5T2D3; purified OTUD3, Ub-rhodamine fluorescence, 2 h; inhibition, % at 25 µM; 0.7% of 47,000 active; AID 1645858
USP17 inh – blocks human USP17 ubiquitin-rhodamine cleavage; AID 1645855; inhibition, % at 50 µM; purified USP17, Ub-rhodamine cleavage fluorescence, 3 h; A8MUK1; 6.5% of 47,000 active
Hits are given with their value; i = inactive; nt = not tested or not shown. Rule as the data show it: active = inhibition above about 30%; inactive = the rest.

SMILES	USP30 inh	USP28 inh	OTUD3 inh	USP17 inh
COc1ccc2c(c1)CCc1c-2n[nH]c1C(=O)Nc1cc(C)on1	55	34	i	33
Cc1cnnn1-c1ccc(C(=O)Nc2cc(Cl)ccc2Cl)cc1	i	i	i	68.1
COc1ccccc1-n1c(CNC(=O)c2ccc(S(=O)(=O)N3CCOCC3)cc2)nnc1SCc1ccc(Br)cc1	35.6	i	i	i
Cc1ccccc1C(CC(=O)Nc1ccc(Cl)cc1)n1cccc1 (centres undefined)	i	i	i	i
COc1ccc(S(=O)(=O)Nc2ccc(Nc3ccc(-n4cccn4)nn3)cc2)cc1	62	i	i	47
CC(=O)Nc1cccc(NC(=O)c2nc3ccccc3n(C)c2=O)c1	i	i	i	i
COc1ccccc1NC(=O)CN1C(=O)C(O)(c2ccccc2)c2ccccc21 (centres undefined)	i	i	i	i
O=c1cc(Cc2ccccc2)nc2c(-c3ccccc3)c(COc3ccccc3)[nH]n12	40	41	i	i
Cc1ccc(NC(=O)c2ccn(COc3ccc(Cl)c(C)c3)n2)nc1	i	i	i	34
O=C(Cc1ccccc1F)Nc1nc(-c2ccco2)c(-c2ccco2)s1	i	43.0	57.5	nt
CC(C)C(NC(=O)c1ccccc1Cl)C(=O)OCC(=O)c1c[nH]c2ccccc12 (centres undefined)	i	i	i	i
CC(C)N1CC[C@@H]2[C@H]1C(=O)NC[C@H](CCC(=O)N1CCCC1)N2C	i	34	i	i
O=C(O)CCc1nc2cc(C(F)(F)F)ccc2n(Cc2ccccc2)c1=O	i	i	i	41.4
CC(=O)c1ccc(N2CCN(C(=O)c3nnn(-c4ccccc4)n3)CC2)cc1	i	i	i	i
O=S(=O)(Nc1ccccc1Cc1ccccc1)c1ccc(Cl)cc1	31.4	i	i	i
O=C(NCc1ccccc1F)c1ccc(Cl)c(S(=O)(=O)N2CCCCC2)c1	i	38	i	i
CCOC(=O)Cc1nc2ccccc2n(CC2CC2)c1=O	i	i	i	i
COc1cccc(-c2nc(C)c(C(=O)N3CCN(c4cccc(Cl)c4)CC3)s2)c1	i	i	i	i
COc1ccc(-c2cc(C(=O)NCC(c3ccc(C)cc3)N3CCCC3)no2)cc1 (centres undefined)	i	i	i	i
Cc1csc2ncc(C(=O)N3CCN(c4ccccc4)CC3)c(=O)n12	i	i	i	i
CCOC(=O)CNC(=O)CSc1nnc(-c2c[nH]c3ccccc23)n1-c1cccc(OC)c1	i	i	i	i
O=C(COc1ccccc1F)N1CCC(Cc2ccccc2)CC1	i	i	i	i
O=C(c1ccco1)N1CCC2(CC1)NC(=O)N(Cc1ccc(F)cc1)C2=O	i	i	i	i
CCN(CC)C(=O)[C@@]1(c2ccccc2)C[C@H]1COc1ccc(C)cc1	i	i	i	30.3
CCOc1ccc(CNc2nc3ccc(C)cc3n3cnnc23)cc1OC	i	i	i	i
SMILES	USP30 inh	USP28 inh	OTUD3 inh	USP17 inh
Cc1ccc(-n2cc(C(=O)NCc3cccnc3)nn2)cc1C	66.5	i	i	nt
CN1C(C(=O)Nc2ccc(F)cc2F)=CC(c2ccc(F)cc2)=NS1(=O)=O	i	i	i	i
Cc1cccc(NCc2cc(=O)n3cccc(C)c3n2)c1C	i	i	i	i
CCOC(=O)c1cnn2c(C)c(C/C=C/c3ccccc3)c(C)nc12	i	i	i	i
CC(C)(C)OC(=O)N1CCC[C@H]1C(=O)N1CCC(C(=O)N[C@@H](CC(N)=O)C(=O)O)(c2ccccc2)CC1	32	i	i	i
COc1cc2c(cc1OC)-c1cc(NCc3cc(OC)c(OC)c(OC)c3)nc(=O)n1CC2	i	i	41	nt
CCC(=O)Nc1ccc(-n2cnc(C(=O)NC3CCCC3)c2)nc1	31.9	i	i	i
Cc1ccc(S(=O)(=O)c2cnc(-c3ccccc3)nc2Oc2ccc(Cl)cc2C)cc1	i	i	i	i
COc1ccccc1CNC(=O)c1cc(OCc2ccccc2)nc2ccccc12	nt	nt	i	57
C[C@@H](NC(=O)c1ccc2c(c1)OCCO2)c1nc2cc(-c3ccccc3F)ncn2n1	78	47	43	66
COc1ccc(C2c3c(-c4ccccc4O)n[nH]c3C(=O)N2Cc2ccco2)cc1OC (centres undefined)	i	i	i	i
CCC(=O)N1CCCCC1c1cc(-c2ncc(C)[nH]2)nc(C)n1 (centres undefined)	i	i	i	i
Cc1ccc(NC(=O)Cn2cc(S(=O)(=O)N3CCCC3)ccc2=O)cc1	i	i	i	52.4
Cc1ccc(Cn2c(C(=O)O)c(CNCc3cccc(Cl)c3)c3ccc(C)cc32)cc1	43	33	i	i
Cc1ccc(-c2noc(-c3ccc(N4CCC5(CC4)OCCO5)nc3)n2)cc1	i	i	i	i
CCc1ccc2nc(NC(=O)c3ccc(=O)[nH]c3)sc2c1	i	i	i	33
COc1ccc(CCC(=O)Nc2sc3c(c2-c2nc4ccccc4[nH]2)CCCC3)cc1OC	i	i	i	i
CCc1nc(N2CCCC2=O)sc1C(=O)Nc1cccc(C(C)=O)c1	i	52.3	i	i
Cc1cccc(C(=O)N[C@@H]2C(=O)Nc3c(c(C)nn3C)[C@H]2c2cccc(C(F)(F)F)c2)c1	i	i	i	i
Cn1c(=O)c(C(=O)CN2CCN(c3ccc(O)cc3)CC2)c(N)n(Cc2ccccc2)c1=O	i	i	i	59
O=C(COc1ccccc1[N+](=O)[O-])NCc1csc(-c2ccccc2)n1	i	i	i	i
O=C1c2c(O)cccc2C2(Oc3cccc4cccc(c34)O2)C2OC12 (centres undefined)	33	60	47	98
CC(=O)c1ccc(S(=O)(=O)N(Cc2ccc(C(=O)NC3CC3)cc2)C2CC2)cc1	30.1	i	i	i
COC(=O)N1CCn2c(c(C(=O)NC3CC3)c3cccnc32)C1	i	i	i	i
Cc1c(C(C)OC(=O)c2ccc(F)cc2)sc2ncnn12 (centres undefined)	32	i	i	i
SMILES	USP30 inh	USP28 inh	OTUD3 inh	USP17 inh
Cc1cc(C)cc(NS(=O)(=O)c2cc3c4c(c2)CC(=O)N4CCC3)c1	i	i	i	i
COc1ccc(CCNC(=O)COC(=O)c2ccc(N3CCCC3=O)cc2)cc1	81	i	i	84
O=C(NCc1ccc(N2CCOCC2)cc1)c1ccc2c(c1)OCCCO2	i	i	i	i
CCn1c(=O)c(C(=O)Nc2ccc(Br)c(C)c2)nc2ccccc21	39.7	i	i	i
COc1ccc(Nc2ncc(C(=O)Nc3ccc(Oc4ccccc4)cc3)c3ccccc23)cc1	67.9	i	i	i
O=C(CSc1ncnc2c1oc1ccccc12)NCCc1ccccc1	36.5	i	i	64.2
O=C(/C=C/c1ccc(F)cc1)N1CCc2ccccc2C1	i	i	i	61.8
O=C(CC1C(=O)N(Cc2ccccc2)c2nc3ccccc3n21)NCCc1ccccc1 (centres undefined)	60	i	i	i
COCc1ccc(C(=O)NCc2ccc(-c3nc(C)ncc3-c3cc(C)no3)cc2)cc1	i	i	i	i
CC(C)c1ccc(NC(=O)C2CCN(S(=O)(=O)c3cccc4cnccc34)CC2)cc1	i	45	i	i
O=C(COC(=O)CCCc1c[nH]c2ccccc12)Nc1ccc2c(c1)OCO2	i	40	i	i
